± gives the standard deviation of the averaged measurements.
Columns and labels:
[1] = system: DLD1; assay: cell viability (CellTiter-Glo) relative to plate median (fraction of plate median); higher = more viable cells; settings: 5 µM; treatment time 24 h; reporter: 7TFP
Method in brief: (§1)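 Library compounds, at a final 5 µM, stayed on reporter cells for 24 h. The cells were colorectal cancer lines stably transduced with lentiviral TCF/Wnt firefly luciferase reporters, seeded in 384-well plates 24 h before dosing. Firefly luciferase or CellTiterGlo luminescence from parallel plates was normalised to the plate median in webcellHTS2 (additive, no log transformation), and two independent replicates were averaged.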

[2] = system: HCT116; assay: as above; settings: 5 µM; treatment time 24 h; reporter: TCF4/Wnt
Method in brief: as §1

[3] = system: SW480; assay: as above; settings: 5 µM; treatment time 24 h; reporter: 7TFP
Method in brief: as §1

[4] = system: DLD1; assay: TCF/Wnt firefly luciferase reporter signal relative to plate median (fraction of plate median); higher = higher Wnt reporter signal; settings: 5 µM; treatment time 24 h; reporter: 7TFP
Method in brief: as §1

[5] = system: SW480; assay: as above; settings: 5 µM; treatment time 24 h; reporter: 7TFP
Method in brief: as §1

COC(=O)C1=CCCN(C)C1
cell viability [1]: 0.991 ± 0.13
cell viability [2]: 1.07 ± 0.042
cell viability [3]: 1.1 ± 0.099
TCF/Wnt firefly luciferase reporter signal [4]: 1.07 ± 0.11
TCF/Wnt firefly luciferase reporter signal [5]: 1.05 ± 0.064

CC[C@@]1(O)C[C@H](O[C@H]2C[C@H](N(C)C)[C@H](O)[C@H](C)O2)c2c(cc3c(c2O)C(=O)c2c(O)cccc2C3=O)[C@H]1C(=O)OC
cell viability [1]: 1.07 ± 0.17
cell viability [2]: 0.9035 ± 0.0064
cell viability [3]: 1.2 ± 0.12
TCF/Wnt firefly luciferase reporter signal [4]: 1.4 ± 0.05
TCF/Wnt firefly luciferase reporter signal [5]: 0.842 ± 0.028

C[C@@H](CO)NC(=O)[C@@H]1C=C2c3cccc4[nH]cc(c34)C[C@H]2N(C)C1
cell viability [1]: 0.983 ± 0.067
cell viability [2]: 1.01 ± 0.061
cell viability [3]: 0.939 ± 0.052
TCF/Wnt firefly luciferase reporter signal [4]: 1.09 ± 0.099
TCF/Wnt firefly luciferase reporter signal [5]: 0.98 ± 0.026

CC(=O)O[C@H]1C[C@@H](OC(C)=O)C(C)(C)C2C[C@@H](OC(C)=O)[C@]3(C)C(CC[C@@]4(C)[C@H](c5ccoc5)C(=O)[C@H]5O[C@]543)[C@]21C (stereo not given in full)
cell viability [1]: 0.99 ± 0.014
cell viability [2]: 1.06 ± 0.19
cell viability [3]: 1.02 ± 0.035
TCF/Wnt firefly luciferase reporter signal [4]: 1.2 ± 0.057
TCF/Wnt firefly luciferase reporter signal [5]: 1.09 ± 0.078

c1cncc([C@@H]2CCCCN2)c1
cell viability [1]: 0.993 ± 0.011
cell viability [2]: 0.952 ± 0.17
cell viability [3]: 0.9635 ± 0.0078
TCF/Wnt firefly luciferase reporter signal [4]: 0.971 ± 0.11
TCF/Wnt firefly luciferase reporter signal [5]: 0.927 ± 0.044

COc1cc2ccc(=O)oc2c2ccoc12
cell viability [1]: 0.932 ± 0.077
cell viability [2]: 1.01 ± 0.02
cell viability [3]: 0.9355 ± 0.0035
TCF/Wnt firefly luciferase reporter signal [4]: 0.968 ± 0.17
TCF/Wnt firefly luciferase reporter signal [5]: 0.996 ± 0.063

CC[C@@H](C)C(=O)O[C@H]1[C@H](O)[C@H]2[C@@H](CN3C[C@@H](C)CC[C@H]3[C@@]2(C)O)[C@@H]2C[C@]34O[C@]5(O)[C@@H](OC(=O)[C@](C)(O)[C@@H](C)O)CC[C@@]3(C)[C@@H]5[C@@H](OC(C)=O)[C@@H](OC(C)=O)[C@H]4[C@@]21O (stereo in doubt)
cell viability [1]: 1.03 ± 0.035
cell viability [2]: 1.17 ± 0.085
cell viability [3]: 1.08 ± 0.028
TCF/Wnt firefly luciferase reporter signal [4]: 1.18 ± 0.092
TCF/Wnt firefly luciferase reporter signal [5]: 1.08 ± 0.071

Cc1cc2c(C(C)C)c(O)c(O)c(C=O)c2c(O)c1-c1c(C)cc2c(C(C)C)c(O)c(O)c(C=O)c2c1O
cell viability [1]: 0.974 ± 0.037
cell viability [2]: 0.969 ± 0.044
cell viability [3]: 0.976 ± 0.03
TCF/Wnt firefly luciferase reporter signal [4]: 0.966 ± 0.048
TCF/Wnt firefly luciferase reporter signal [5]: 1.04 ± 0.11

CN1CCCCC1c1ccc(-c2cccnc2)nc1 (stereo not given)
cell viability [1]: 0.963 ± 0.024
cell viability [2]: 0.901 ± 0.12
cell viability [3]: 1.01 ± 0.027
TCF/Wnt firefly luciferase reporter signal [4]: 1.03 ± 0.021
TCF/Wnt firefly luciferase reporter signal [5]: 0.983 ± 0.096

O=C1C=CC(=O)c2ccccc21
cell viability [1]: 0.9965 ± 0.005
cell viability [2]: 1.05 ± 0.042
cell viability [3]: 0.989 ± 0.12
TCF/Wnt firefly luciferase reporter signal [4]: 1.13 ± 0.057
TCF/Wnt firefly luciferase reporter signal [5]: 0.963 ± 0.047

CNC(C)[C@H](O)c1ccccc1 (stereo not given in full)
cell viability [1]: 0.976 ± 0.063
cell viability [2]: 0.917 ± 0.0099
cell viability [3]: 1.02 ± 0.03
TCF/Wnt firefly luciferase reporter signal [4]: 0.978 ± 0.2
TCF/Wnt firefly luciferase reporter signal [5]: 1 ± 0.095

COc1ccc2[nH]cc(CCN)c2c1
cell viability [1]: 1.09 ± 0.078
cell viability [2]: 1.06 ± 0.086
cell viability [3]: 1.04 ± 0.093
TCF/Wnt firefly luciferase reporter signal [4]: 0.924 ± 0.095
TCF/Wnt firefly luciferase reporter signal [5]: 1.06 ± 0.014

COC1C(O)C(O[C@H]2CC[C@]3(C=O)C4C(CC[C@]3(O)C2)[C@@]2(O)CC[C@H](C3=CC(=O)OC3)[C@@]2(C)C[C@H]4OC(C)=O)OC(C)C1OC(C)=O (stereo not given in full)
cell viability [1]: 0.929 ± 0.11
cell viability [2]: 1.03 ± 0.083
cell viability [3]: 0.941 ± 0.044
TCF/Wnt firefly luciferase reporter signal [4]: 0.828 ± 0.042
TCF/Wnt firefly luciferase reporter signal [5]: 0.83 ± 0.069

— the supplement of paper PMC6522484
